Results filed as inconclusive are left out. Active and inactive are the calls of the source. Rule for the calls, unless noted: active = hit-call score of the fitted dose curve at least 0.9, where 1 is the maximum; inactive = score below 0.9.
Columns and labels:
[1] = read-out: Human Leukocyte Antigen - DR isotype (HLADR), HLA-DRA (gene 3122); experiment: BSK_3C_HLADR: BioMAP Diversity Plus: 3C Assay for Human Leukocyte Antigen - DR isotype (HLADR) Biomarker Activity (AID 2283019); conditions: primary human endothelial cells (HUVEC); actives raise or lower the signal
Summary of the method: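 Endothelial cells from human umbilical vein are treated with test chemical; after 24 h, HLA-DR levels are measured by ELISA. Data are fitted in both directions using DMSO as the baseline.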

[2] = read-out: Interleukin-8 (IL8), CXCL8 (gene 3576); experiment: BSK_3C_IL8: BioMAP Diversity Plus: 3C Assay for Interleukin-8 (IL8) Biomarker Activity (AID 2283020); conditions: primary human endothelial cells (HUVEC); actives raise or lower the signal
Summary of the method: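 Human vascular endothelial cells (umbilical vein) in the 3C system; IL-8 level detected by ELISA at 24 h post-dose, with DMSO as baseline.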

[3] = read-out: Monokine induced gamma interferon (MIG), CXCL9 (gene 4283); experiment: BSK_3C_MIG: BioMAP Diversity Plus: 3C Assay for Monokine induced gamma interferon (MIG) Biomarker Activity (AID 2283021); conditions: primary human endothelial cells (HUVEC); actives raise or lower the signal
Summary of the method: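 After 24 h of treatment, human umbilical vein endothelial cultures (3C system) had their MIG biomarker level determined by ELISA, with DMSO serving as negative control.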

[4] = biological target: human Vitamin D Receptor (VDR), VDR (gene 7421) (UniProt P11473); experiment: ATG_VDR_TRANS: Attagene TRANS-FACTORIAL HepG2 Assay for human Vitamin D Receptor (VDR) (AID 2283022; active = hit-call score of the fitted dose curve at least 0.9, where 1 is the maximum)
Summary of the method: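 Fluorescence of labelled reporter cDNA fragments, resolved by capillary electrophoresis, gives mRNA induction after 24 h treatment of HepG2 cells carrying transfected Gal4-fusion reporter units. Activity is fitted in the positive direction with DMSO as baseline.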

[5] = BSK_3C_SRB: Viability Assessment in the BioMAP Diversity Plus: 3C Assay (AID 2283023); conditions: primary human endothelial cells (HUVEC);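 note: cells read 24 h after compound dosing; fitted both ways against DMSO so a hit may be signal rise or drop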
Summary of the method: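 Cells were dosed with chemical, cultured 24 h, fixed with 10% TCA, stained with 0.1% SRB and read at 560 nm. Human umbilical vein endothelium was used; DMSO served as negative control and baseline.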

[6] = read-out: Matrix Metallopeptidase 1 (MMP1), MMP1 (gene 4312); experiment: BSK_BE3C_MMP1: BioMAP Diversity Plus: BE3C Assay for Matrix Metallopeptidase 1 (MMP1) Biomarker Activity (AID 2283024); conditions: primary human bronchial epithelial cells; actives raise or lower the signal
Summary of the method: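 Dose cells, wait 24 h, run MMP1 ELISA; cells are human bronchial epithelial primaries. Both increases and decreases relative to DMSO counted.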

[7] = read-out: Pselectin, SELP (gene 6403); experiment: BSK_4H_Pselectin: BioMAP Diversity Plus: 4H Assay for Pselectin Biomarker Activity (AID 2283026); conditions: primary human endothelial cells (HUVEC); actives raise or lower the signal
Summary of the method: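 Human vascular endothelium from umbilical vein; P-selectin measured by ELISA at 24 h post-dose, with cytotoxicity checked by sulforhodamine B total-protein staining in parallel cultures (0.1% SRB after 10% TCA fixation, read at 560 nm).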

[8] = BSK_4H_SRB: Viability Assessment in the BioMAP Diversity Plus: 4H Assay (AID 2283027); conditions: primary human endothelial cells (HUVEC);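 note: cells exposed to compound for 24 h before staining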;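 for AC50: curves fitted both ways versus DMSO so AC50 may be loss or gain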
Summary of the method: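 Absorbance at 560 nm of SRB-stained total protein served as the viability read-out in confluent primary human umbilical vein endothelium 24 h after chemical treatment. Curves were fitted bidirectionally against DMSO as negative control.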

[9] = BSK_BE3C_SRB: Viability Assessment in the BioMAP Diversity Plus: BE3C Assay (AID 2283028); conditions: primary human bronchial epithelial cells
Summary of the method: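 Overt cytotoxicity was assessed as total protein in confluent human primary bronchial epithelial cultures 24 h after chemical addition, using 0.1% sulforhodamine B staining read at 560 nm.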

[10] = read-out: Thrombomodulin, THBD (gene 7056); experiment: BSK_3C_Thrombomodulin: BioMAP Diversity Plus: 3C Assay for Thrombomodulin Biomarker Activity (AID 2283029); conditions: primary human endothelial cells (HUVEC); actives raise or lower the signal
Summary of the method: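 Thrombomodulin ELISA, human primary HUVEC, 24 h post-dose; data fitted in both directions relative to DMSO.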

[11] = read-out: Urokinase-type plasminogen activator receptor (uPAR), PLAUR (gene 5329); experiment: BSK_4H_uPAR: BioMAP Diversity Plus: 4H Assay for Urokinase-type plasminogen activator receptor (uPAR) Biomarker Activity (AID 2283030); conditions: primary human endothelial cells (HUVEC); actives raise or lower the signal
Summary of the method: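 Chemicals are dosed onto human vascular endothelial primary cells (umbilical vein). After 24 h, uPAR is read by ELISA. Gain or loss of signal is fitted relative to DMSO.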

[12] = read-out: Vascular endothelial growth factor receptor 2 (Homo sapiens) (UniProt P35968); experiment: BSK_4H_VEGFRII: BioMAP Diversity Plus: 4H Assay for Vascular endothelial growth factor receptor 2 (VEGFR2) Biomarker Activity (AID 2283031); conditions: primary human endothelial cells (HUVEC); actives raise or lower the signal;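 for AC50: cell-surface VEGFR2 protein level quantified by ELISA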
Summary of the method: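 VEGFRII levels on human vascular endothelial primary cells were determined by ELISA at 24 hours post-dosing, with gain- or loss-of-signal fitted against DMSO controls.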

[13] = read-out: Human Leukocyte Antigen - DR isotype (HLADR), HLA-DRA (gene 3122); experiment: BSK_BE3C_HLADR: BioMAP Diversity Plus: BE3C Assay for Human Leukocyte Antigen - DR isotype (HLADR) Biomarker Activity (AID 2283032); conditions: primary human bronchial epithelial cells; actives raise or lower the signal
Summary of the method: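 Signal came from an ELISA for HLA-DR in human bronchial epithelial primary cells harvested 24 h after treatment; gain- and loss-of-signal fitting used DMSO controls as reference.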

[14] = read-out: Vascular cell adhesion molecule 1 (VCAM1), VCAM1 (gene 7412); experiment: BSK_4H_VCAM1: BioMAP Diversity Plus: 4H Assay for Vascular cell adhesion molecule 1 (VCAM1) Biomarker Activity (AID 2283033); conditions: primary human endothelial cells (HUVEC); actives raise or lower the signal
Summary of the method: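 Endpoint derived from bidirectional fitting against DMSO controls of VCAM-1 ELISA signal in umbilical vein endothelial cells sampled at 24 h following treatment.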

[15] = read-out: Interferon-gamma inducible Protein 10 (IP10), CXCL10 (gene 3627); experiment: BSK_BE3C_IP10: BioMAP Diversity Plus: BE3C Assay for Interferon-gamma inducible Protein 10 (IP10) Biomarker Activity (AID 2283034); conditions: primary human bronchial epithelial cells; actives raise or lower the signal
Summary of the method: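 Using primary human bronchial epithelial cultures, the assay captures IP-10 by ELISA one day (24 h) after exposure. Parallel SRB staining of total protein flags overt cytotoxicity. Fits run bidirectionally relative to DMSO.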

[16] = read-out: Plasminogen activator inhibitor-1 (PAI1), SERPINE1 (gene 5054); experiment: BSK_BE3C_PAI1: BioMAP Diversity Plus: BE3C Assay for Plasminogen activator inhibitor-1 (PAI1) Biomarker Activity (AID 2283037); conditions: primary human bronchial epithelial cells; actives raise or lower the signal
Summary of the method: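 PAI-1 biomarker levels in treated human bronchial epithelial cells are determined by ELISA at 24 h. Both increases and decreases relative to DMSO are fitted.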

[17] = read-out: urokinase plasminogen activator (uPA), PLAU (gene 5328); experiment: BSK_BE3C_uPA: BioMAP Diversity Plus: BE3C Assay for urokinase plasminogen activator (uPA) Biomarker Activity (AID 2283038); conditions: primary human bronchial epithelial cells; actives raise or lower the signal;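 note: uPA protein level quantified by ELISA in cell cultures; uPA read one day after compound addition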
Summary of the method: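 Measured by ELISA: uPA from human primary bronchial epithelial cells 24 h after chemical treatment. Values derive from bidirectional curve fitting with DMSO serving as negative control. Total protein by SRB staining in parallel wells flagged overt cytotoxicity.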

[18] = BSK_3C_Vis: BioMAP Diversity Plus: 3C Assay for Morphology Visualization (AID 2283025); conditions: primary human endothelial cells (HUVEC);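 note: fitted both ways so gain or loss versus DMSO counts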;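 for AC50: light microscopy image of cell morphology used as background control; cells imaged 24 h after dosing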
Summary of the method: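 Endothelial cells from human umbilical vein were treated with test chemicals for 24 h and inspected by light microscopy for changes in cell conformation.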

[19] = read-out: Transforming growth factor beta 1 (TGFb1), TGFB1 (gene 7040); experiment: BSK_BE3C_TGFb1: BioMAP Diversity Plus: BE3C Assay for Transforming growth factor beta 1 (TGFb1) Biomarker Activity (AID 2283036;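 note: TGF-b1 protein level measured by ELISA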); conditions: primary human bronchial epithelial cells; actives raise or lower the signal
Summary of the method: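 In this human primary bronchial epithelial system, an ELISA quantified TGF-b1 one day after dosing. Endpoint changes in either direction were fitted relative to DMSO.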

[20] = read-out: Monokine induced gamma interferon (MIG), CXCL9 (gene 4283); experiment: BSK_BE3C_MIG: BioMAP Diversity Plus: BE3C Assay for Monokine induced gamma interferon (MIG) Biomarker Activity (AID 2283035); conditions: primary human bronchial epithelial cells; actives raise or lower the signal;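 note: MIG protein measured by ELISA in BE3C cultures after 24 h of dosing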
Summary of the method: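 MIG level was determined by ELISA after 24 h chemical treatment of primary human bronchial epithelial cells. Values were fitted bidirectionally with DMSO as the negative control and activity baseline.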

Measured: AC50

Sequence of human Vitamin D Receptor (VDR), VDR (gene 7421) (P11473 whole entry, looked up, the tested form may be a part): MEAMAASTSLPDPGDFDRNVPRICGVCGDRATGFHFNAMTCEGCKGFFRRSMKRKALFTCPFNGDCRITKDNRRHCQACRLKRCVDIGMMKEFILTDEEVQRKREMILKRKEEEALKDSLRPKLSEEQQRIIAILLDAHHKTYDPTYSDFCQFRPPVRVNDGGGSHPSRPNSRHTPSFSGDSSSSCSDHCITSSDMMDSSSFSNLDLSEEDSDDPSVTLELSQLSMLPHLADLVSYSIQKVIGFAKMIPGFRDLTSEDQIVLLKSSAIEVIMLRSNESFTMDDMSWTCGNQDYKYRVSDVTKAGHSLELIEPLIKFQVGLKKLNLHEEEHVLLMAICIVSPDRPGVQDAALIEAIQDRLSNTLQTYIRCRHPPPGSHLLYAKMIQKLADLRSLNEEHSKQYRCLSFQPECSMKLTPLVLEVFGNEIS

COC(=O)Cc1ccccc1
inactive: [1] | [2] | [3] | [4] | [5] | [6] | [7] | [8] | [9] | [10] | [11] | [12] | [13] | [14] | [15] | [16] | [17]

COc1ccc(OC)c(C=O)c1
inactive: [4]

Oc1ccc(-c2ccccc2)cc1
inactive: [1] | [2] | [3] | [4] | [5] | [6] | [18] | [7] | [8] | [9] | [10] | [12] | [13] | [14] | [15] | [19] | [16] | [17]

Nc1ncc([N+](=O)[O-])s1
inactive: [1] | [2] | [3] | [5] | [6] | [18] | [7] | [8] | [9] | [10] | [11] | [12] | [13] | [14] | [15] | [20] | [19] | [16] | [17]

CCCCC(CC)CO[N+](=O)[O-] (stereo not drawn)
inactive: [2] | [3] | [6] | [9] | [10] | [15] | [20] | [19] | [16] | [17]
active: [1] 35.4 µM | [5] 34.9 µM | [18] 37.4 µM | [7] 30.6 µM | [8] 36.1 µM | [12] 31.9 µM | [13] 32.6 µM | [14] 30.5 µM

O=C(Cc1ccccc1)c1ccccc1
inactive: [4]

CCOP(=S)(OCC)SCSP(=S)(OCC)OCC
inactive: [1] | [2] | [3] | [5] | [6] | [18] | [7] | [8] | [9] | [10] | [11] | [12] | [13] | [14] | [15] | [20] | [19] | [16] | [17]

— PubChem BioAssay (EPA / NIEHS)
